Source: PubChem BioAssay (NCATS)
Results filed as inconclusive are left out. Calls of active or inactive are those of the source. The call rests on the fitted dose curve; in most records, active means well fitted curve in the direction sought with a large enough effect; inconclusive means small, poorly fitted or top-dose-only effect, or another doubt; inactive means no such curve, though single readings can be large; an effect the other way counts as inactive or inconclusive.

Columns and labels:
[1] = Cell Viability - LYMP2-004 (AID 966); further: nearly all actives have a fitted effect of over 65% in size
Method in brief: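 Acute toxicity is scored as a concentration-dependent drop in intracellular ATP, quantified by luciferase luminescence, in human lymphoblastoid cells exposed to compound for 24 hr. AC50 derives from Hill-equation modelling.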

[2] = Cell Viability - LYMP2-005 (AID 967); further: series mostly up to about 92 µM
Method in brief: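 Steps: seed 2500 LYMP2-005 cells/well, incubate 5 h at 37 C, add compound, incubate 24 h at 37 C, add CellTiter-Glo, wait 30 min at RT, read luminescence. Concentration-response data fitted to Hill equation for AC50.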

[3] = Cell Viability - LYMP2-009 (AID 968); further: series mostly up to about 92 µM; nearly all actives have a fitted effect of over 55% in size
[4] = Cell Viability - LYMP2-011 (AID 969); further: nearly all actives have a fitted effect of over 60% in size
Method in brief: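 Acute toxicity is scored as a concentration-dependent drop in intracellular ATP of a human lymphoblastoid line after 24 hr treatment. Values are AC50s modeled with the Hill equation.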

[5] = Cell Viability - LYMP2-013 (AID 970); further: series mostly up to about 92 µM; nearly all actives have a fitted effect of over 55% in size
Method in brief: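 Acute toxicity was measured in human lymphoblastoid cells (2500/well) exposed to compound titrations for 24 hr, with ATP luminescence (CellTiter-Glo) as read-out and AC50 fitted by Hill equation.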

[6] = Cell Viability - LYMP2-015 (AID 971); further: nearly all actives have a fitted effect of over 55% in size
Method in brief: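 Acute toxicity was scored as a concentration-dependent drop in intracellular ATP in lymphoblastoid cells after 24 hr compound exposure in complete medium. Detection used CellTiter-Glo luciferase luminescence.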

[7] = Cell Viability - LYMP2-017 (AID 972);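 further: series mostly up to about 92 µM; cells exposed to compound for 24 hours at 37 °C; nearly all actives have a fitted effect of over 55% in size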
Method in brief: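 Steps: plate 2500 lymphoblastoid cells per well; incubate 5 hr at 37 C; add compound across a concentration series and incubate 24 hr at 37 C; add CellTiter-Glo and read luminescence after 30 min at room temperature; fit Hill curves for AC50.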

[8] = Cell Viability - LYMP2-019 (AID 973); further: nearly all actives have a fitted effect of over 55% in size
Method in brief: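 Cells plated at 2500/well and allowed 5 hr at 37 C before compound addition. After 24 hr incubation, CellTiter-Glo reagent was added, plates sat 30 min at room temperature, and luminescence was recorded.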

[9] = Cell Viability - LYMP2-021 (AID 974)
Method in brief: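 Concentration-response cytotoxicity in a human lymphoblastoid line: 24 hr treatment at 37 C in complete culture medium, tetraoctylammonium bromide as positive control, luminescent ATP quantitation as viability measure.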

[10] = Cell Viability - LYMP2-023 (AID 975)
Method in brief: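 Concentration-dependent drop in intracellular ATP measures acute cytotoxicity in a human lymphoblastoid line treated for 24 hours in complete culture medium. AC50 values are taken from Hill-equation fits of qHTS data.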

Measured: Potency

CC(C)=C1CCC(C)CC1=O (stereo not given)
inactive: all assays above

CCCCCCCCCCCCC1CO1 (stereo not given)
not listed: [9]
inactive: all other assays above

CC(C)=CCC/C(C)=C/C=O
not listed: [9]
inactive: all other assays above

CC/C(C)=N/O
inactive: all assays above

Cc1ccc2c(c1[N+](=O)[O-])C(=O)c1ccccc1C2=O
not listed: [9]
inactive: all other assays above

Nc1ccc([N+](=O)[O-])c(N)c1
not listed: [7]
inactive: all other assays above

CC(=O)c1ccccc1[N+](=O)[O-]
not listed: [6]
inactive: all other assays above
